EBV gp42 inh: EBV gp42 inhibition; AID 1085; Q1HVG2; hit rate 0.42% among 220,000; Fluorescence polarization binding assay, mP read-out; inhibition, % (tested at 21.74 µM); in the data active means inhibition above about 50%
Target sequence (Q1HVG2 whole entry, looked up): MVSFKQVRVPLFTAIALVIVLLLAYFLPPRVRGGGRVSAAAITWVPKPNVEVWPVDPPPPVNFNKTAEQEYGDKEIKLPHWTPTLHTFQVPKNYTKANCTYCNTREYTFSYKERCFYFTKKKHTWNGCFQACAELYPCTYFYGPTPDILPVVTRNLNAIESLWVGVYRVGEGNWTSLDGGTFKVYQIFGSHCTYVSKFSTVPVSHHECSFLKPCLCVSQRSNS
GLD-1 TGE inh: GLD-1-TGE RNA interaction inhibition (C. elegans) | inhibition, % at 5.96 µM | hit rate 0.44% among 320,000 | purified GLD-1 + fluorescein TGE RNA, fluorescence polarization | Q17339 | AID 2280;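 active means percent inhibition above a per-plate cutoff, the plate mean of test compounds plus 3 SD, cut at about 30% in these data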;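 further: 0% = DMSO wells with GLD-1 and probe and 100% = wells lacking GLD-1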
BCLXL inh: Bcl-xL (human) inhibition; inhibition, % at 10.9 µM; GST-Bcl-xL / FITC-Bim BH3 peptide fluorescence polarization; Q07817; hit rate 0.7% among 320,000; AID 2129;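 active means inhibition above the mean of all tested compounds plus 3 SD, cutoff set per campaign, cut at about 30% in these data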;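 further: 0% = DMSO wells and 100% = unlabeled Bim-BH3 peptide competitor; inhibitors lower millipolarization by displacing the labeled peptide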
E coli Lon inh: inhibits E. coli Lon protease; P0A9M0; purified E. coli Lon protease, fluorescence polarization; inhibition, % at 7.94 µM; hit rate 0.42% among 360,000; in the data active means inhibition above about 13%, passing the limit was not always enough;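 further: 0% = enzyme with probe and DMSO and 100% = no enzyme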
MEX-5 binding: C. elegans MEX-5 TCR-2 RNA binding activity; Q9XUB2; MEX-5/FITC-TCR2 RNA binding, fluorescence polarization; active compounds read low; activity score (negative = inhibition of binding), % at 10 µM; hit rate 0.38% among 300,000;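 active means inhibition past about -25% in most replicates, and total fluorescence under double the plate's negative control median, limit read from the data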;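 further: 0% = DMSO and -100% = 5 µM competing unlabeled TCR2 RNA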
Target sequence (Q9XUB2 whole entry, looked up): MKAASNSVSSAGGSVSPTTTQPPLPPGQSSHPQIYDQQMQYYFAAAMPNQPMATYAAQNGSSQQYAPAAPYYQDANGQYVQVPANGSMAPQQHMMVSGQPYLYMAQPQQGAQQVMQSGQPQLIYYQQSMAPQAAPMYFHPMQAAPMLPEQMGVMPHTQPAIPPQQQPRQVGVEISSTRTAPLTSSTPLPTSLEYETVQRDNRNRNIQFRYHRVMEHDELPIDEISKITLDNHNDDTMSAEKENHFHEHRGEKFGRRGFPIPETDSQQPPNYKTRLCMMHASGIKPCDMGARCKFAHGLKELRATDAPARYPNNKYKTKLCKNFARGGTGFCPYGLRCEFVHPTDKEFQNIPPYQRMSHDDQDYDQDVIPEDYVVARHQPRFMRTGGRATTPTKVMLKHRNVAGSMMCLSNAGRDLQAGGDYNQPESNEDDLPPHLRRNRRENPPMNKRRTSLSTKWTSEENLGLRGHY
eLon confirm: E. coli Lon inhibition confirmation | purified E. coli Lon, fluorescence polarization | shares compounds with E coli Lon inh | hit rate 31% among 1,400 | inhibition, % at 7.94 µM; in the data active means inhibition above about 16%;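 further: 0% = enzyme with probe and DMSO and 100% = no enzyme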
Starred values were filed as active, the others as inactive; ? = inconclusive; · = no result given; + = active, no number. Most compounds without a hit are left out; they make up all but 1.3% or so of the library.

SMILES | EBV gp42 inh | GLD-1 TGE inh | BCLXL inh | E coli Lon inh | MEX-5 binding | eLon confirm
O=C(Nc1ccc(Cl)cc1)Nc1ccc(S(=O)(=O)Nc2ncccn2)cc1 | -7.5 | 8.8 | -1.2 | 64.7* | -0.6 | 48.1*
COc1cccc(-n2c(Cc3cc(=O)[nH]c(=O)[nH]3)nnc2SCC(=O)N2CCCCC2)c1 | -5.8 | 10.6 | 9.2 | 16.2* | -5.4 | 22.6*
CCCC1SCC(C)(C)NC1=O (configuration not stated) | · | · | · | -13.0 | · | ·
CCC(NC(=O)Nc1ccc(O)cc1)(C(F)(F)F)C(F)(F)F | -14.7 | 10.8 | 10.1 | 15.6* | · | 11.2
CC(NC(=O)Nc1ccc(O)cc1)(C(F)(F)F)C(F)(F)F | -5.8 | 21.5 | 23.4 | 5.4 | -3.9 | ·
Brc1ccc(C2=CSC3=NCCN23)cc1 | 10.0 | 8.7 | 6.8 | 5.8 | -1.2 | ·
O=S(=O)(Nc1ncccn1)c1ccc(Nc2ncnc3ccccc23)cc1 | -7.2 | 2.0 | 2.9 | 19.6* | -6.5 | 80.6*
Cc1ccsc1C1C=C(c2cccc(Br)c2)Nc2ncnn21 (configuration not stated) | 94.4* | 92.3* | 109.9* | 59.7* | -1.6 | 66.3*
CC(=O)N=Cc1c(C)c(C#N)c(=O)n(C)c1O | -3.8 | 4.9 | 21.5 | 4.2 | -3.1 | ·
CCCCCCn1c(=O)[nH]c2nc3cc(N)c(C)cc3nc2c1=O | 148.3* | · | · | 116.5* | · | 48.8*
CCCn1c(C)nc2c(c1=O)c1nc3ccccc3nc1n2-c1ccccc1 | · | · | · | 2.6 | · | ·
COC(=O)c1cc(NS(=O)(=O)c2cccs2)cc(NS(=O)(=O)c2cccs2)c1 | · | · | · | 125.3* | · | 15.7
O=C1NC2=C(C(=O)CCC2)C(c2ccccc2[N+](=O)[O-])N1 (configuration not stated) | · | 23.8 | 50.9* | 24.5* | -10.2 | -7.2
N#Cc1c(NC(=O)CSc2nnc(-c3ccco3)n2-c2ccccc2)sc2c1CCC2 | -16.0 | -1.8 | -1.5 | -19.7 | -1.6 | ·
CCOc1ccc(N2C(=O)CC(NCC3CCCO3)C2=O)cc1 (configuration not stated) | -12.1 | -2.0 | 9.2 | 15.8* | 0.3 | 5.4
O=C(C[n+]1cc(Br)cc(Br)c1)c1ccc(Cl)cc1 | · | -4.8 | 1.6 | 4.1 | 1.9 | ·
N#Cc1cccc(NC(=O)c2cc(C3CCCCN3C(=O)c3cccs3)on2)c1 (configuration not stated) | · | · | · | 15.4* | · | -3.1
COc1ccc(CCNC(=O)c2sc(=S)n(C)c2N)cc1 | -10.7 | -4.2 | 2.7 | 7.0 | -0.6 | ·
CCOc1ccccc1NC(=O)Nc1ccc(OC)nc1 | · | · | · | 22.1* | ? | 16.4*
Cc1cc2c(=O)cc(-c3ccccc3)oc2c(C(=O)O)c1C | · | · | · | -2.7 | · | ·
Cc1ccccc1NC(=O)CSCc1cc(=O)n2ccsc2n1 | · | 8.9 | 1.6 | -9.8 | 1.9 | ·
CC1OC2CC(=O)OC2C2=C1C(=O)c1c(O)cccc1C2=O (configuration not stated) | · | · | · | 9.0 | · | ·
COc1ccc(C2C(C(C)=O)=C(C)N=c3s/c(=C\c4ccco4)c(=O)n32)c(OC)c1 (configuration not stated) | -39.6 | -4.2 | -2.7 | -2.7 | 1.0 | ·
COc1cc2sc3cc(NCC[C@@H]4CCCN4C)ccc3c(=O)c2cc1OC | · | -3.2 | · | -1.0 | · | ·
CN(CC(=O)Nc1ccccc1Cl)CC(=O)Nc1sc2c(c1C(N)=O)CCC2 | · | -3.0 | 0.3 | -5.3 | -2.9 | ·
SMILES | EBV gp42 inh | GLD-1 TGE inh | BCLXL inh | E coli Lon inh | MEX-5 binding | eLon confirm
O=S(=O)([N-]c1nc2ccccc2nc1-n1cc[n+](Cc2ccccc2)c1)c1ccccc1 | -1.1 | 11.7 | 17.4 | -5.2 | -2.6 | ·
O=[N+]([O-])c1ccc(Nc2nc(N3CCOCC3)nc(N3CCOCC3)n2)cc1 | · | -1.6 | 1.8 | 17.2* | -0.4 | -1.8
COc1cc(NC(=O)c2ccccc2F)ccc1NC(=O)c1cc2ccccc2o1 | · | · | · | 16.2* | -0.7 | 3.4
O=S(=O)(Nc1ncn[nH]1)c1ccc(Cl)cc1 | -15.4 | 0.5 | -1.8 | -5.4 | 2.6 | ·
O=C(CCNC(=O)Cn1ccc2ccccc2c1=O)NCC1CCCC1c1ccccc1 (configuration not stated) | -1.5 | 8.8 | 3.1 | -5.8 | 2.3 | ·
CC(NC(=O)COC(=O)c1cc(S(=O)(=O)N2CCOCC2)ccc1F)c1ccccc1 (configuration not stated) | · | 1.0 | · | -8.1 | · | ·
CCN=c1scc(C)n1/N=C/c1ccc(O)c(O)c1O | -6.1 | 5.3 | 14.8 | 24.8* | -17.0 | 22.0*
O=c1[nH]c2c(s1)C=Nc1ccccc1N2 | 118.9* | 143.8* | 178.2* | 114.1* | -72.3* | 149.4*
CCN(CC)S(=O)(=O)c1cccc(C(=O)N/N=C2\CCCC(=O)C2)c1 | 4.8 | 114.2* | 41.5* | 87.0* | -2.7 | -27.0
Cc1cc(C)n2nc3nc4c(cc3c2n1)CCCC4 | 2.2 | 38.5* | 111.0* | 55.8* | -6.1 | 13.5
OCC1(Cc2cccc(C(F)(F)F)c2)CCN(Cc2cc3ccccc3o2)CC1 | -7.6 | 1.0 | 4.7 | 12.3* | 0.6 | -6.7
CCOc1ccc(N2C(=O)CC(N)C2=O)cc1 (configuration not stated) | -7.1 | 2.3 | -0.8 | 18.2* | 0.4 | -0.7
O=C(c1cc(COc2ccc(F)cc2F)on1)N1C[C@H]2CC[C@H]1C2 | · | 1.4 | 0.1 | 23.6* | 0.6 | -6.5
F[B-](F)(F)c1cc2ccccc2s1 | · | · | · | 31.4* | · | 43.9*
C=CCn1c(=NC(=O)C2COc3ccccc3O2)sc2cc(S(N)(=O)=O)ccc21 (configuration not stated) | -8.1 | 5.2 | 4.2 | 23.2* | -2.0 | -8.8
COc1ccccc1CNC(=O)Cn1nnnc1CN(C)C(C)C | · | 6.6 | 1.1 | 2.5 | -0.6 | ·
CCOC(=O)C1=C(C)NC(=S)N(C(C)=O)C1c1ccccc1 (configuration not stated) | -12.7 | -3.0 | 2.6 | 17.2* | -0.8 | 0.8
COc1ccc(CCNC(=O)c2ccc3c(c2)N(Cc2ccc(F)cc2)CCS3)c(OC)c1 | · | 4.1 | 5.4 | 18.5* | 2.4 | 0.1
COc1ccc(-c2cn[nH]c2-c2ccc(OCc3ccc(F)cc3)cc2O)cc1OC | -3.2 | 5.7 | -2.8 | 9.2 | 1.7 | ·
F[B-](F)(F)c1cc2cc(Br)ccc2s1 | · | · | · | 27.0* | · | 40.2*
CN(C)Cc1ccccc1-c1cccc2nccn12 | · | · | · | 16.9* | · | 5.4
NC(=O)c1ccsc1NC(=O)CS(=O)(=O)c1ccc(F)cc1 | · | -6.5 | 3.1 | -14.0 | 1.7 | ·
O=C1Cc2ccccc2C(=O)N1Cc1cccc(Cl)c1 | · | · | · | -3.6 | 2.9 | ·

Bioassay records deposited in PubChem by several laboratories.
